Drawing on PubChem BioAssay AID540259 (Broad Institute, 2011), this text covers outcome for 37 molecules.

Entries with a potency or affinity are not part of this list. Activity calls are given as the source filed them.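 The calls were made as follows: active = cell killing, meaning signal decrease, with fitted half-maximal dose at or below ten times the top valid tested dose; inconclusive = poor fit, or flat curve with 30 to 70% signal loss; inactive = the rest.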

This experiment is described as follows: ATP-based viability loss in HeLa cells – cell-based, CellTiter-Glo luminescence, cherry-pick samples, cytotoxicity control for MITF activator project, dose response (AID 540259). The following applies: 24 h; series mostly up to 35 µM.
For `Brc1ccc(OCc2cn3ccccc3n2)cc1`, the result was inactive.

For `CC(NC(=O)c1cc(COc2ccccc2)on1)c1nccs1` (configuration not stated), the molecule was classed as inactive.

Consider `CCCCSc1nsc(NC(C)=O)n1`, for which the call was inactive.

Regarding `O=C(N/N=C/c1ccccn1)c1c[nH]c2ccccc12`, the call was inactive.

Take `COc1ccc(C(=O)CN2Cc3ccccc3C2=N)cc1`: the outcome was inactive.

For the molecule `Cn1ccs/c1=N\C(=O)Nc1ccccc1`, the molecule was classed as inactive.

For `CCN(CC)c1ccc(-c2nc3cnccc3n2C)cc1`, the molecule was classed as inactive.

For the molecule `COc1ccc2sc(NCc3ccccc3)nc2c1`, the molecule was classed as inactive.

Turning to `COc1cccc(/C=N/Nc2c(Cl)cncc2Cl)c1O`, the outcome was inactive.

Take `CCC(C)NC(=O)c1cc(-c2ccc(OC)cc2)on1` (configuration not stated): the molecule was classed as inactive.

In the case of `O=C(CC(Nc1ccccc1)C(=O)O)c1ccccc1` (configuration not stated), the result was inactive.

For the molecule `C#CCSc1nnc(-c2ccc(O)cc2)o1`, the molecule was called inactive.

`COc1ccc(/C=C2\OC(=O)c3c(OC)cccc32)cc1OC`: the call was inactive.

For `CCc1cccc(NC(=O)c2sc3nc4n(c(=O)c3c2C)CCC4)c1`, the call was inactive.

Regarding `COc1ccc(/C=N/Nc2nccnc2Cl)c(OC)c1`, the result was inactive.

With `COc1c(C)cccc1C(=O)Nc1ccc(N2CCN(S(C)(=O)=O)CC2)cc1`, the molecule was classed as inactive.

For the molecule `Cc1cc(C)c(NN=c2c(=O)c3ccccc3c2=O)c(C)c1`, the call was inactive.

Take `O=C(N/N=C/c1ccsc1)c1ccc2c(c1)OCO2`: the molecule was called inactive.

With `CN(C)c1ccc(CSc2ccccc2)cc1`, the call was inactive.

Regarding `CN(C)S(=O)(=O)c1cccc(-c2nnc(-c3ccccc3)o2)c1`, the molecule was classed as inactive.

For the molecule `[O-]/[N+](=C\C=C\c1ccccc1)c1ccccc1`, the result was inactive.

Turning to `CC(=O)c1cnc2nc(SCc3ccccc3)nn2c1C`, the call was inactive.

In the case of `Clc1ccc(-c2nc(C3CCCCC3)no2)cc1`, the molecule was called inactive.

Take `C=CCc1c(C)nc(-c2ccccc2)nc1N/N=C/c1ccncc1`: the call was inactive.

As for `CCN1CCN(c2ccc(NC(=O)c3cccc(F)c3)cc2Cl)CC1`, the call was inactive.

For the molecule `Cc1ccc(Nc2ncc3c(n2)CC(C)(C)CC3=O)cc1`, the result was inactive.

In the case of `COc1ccc(-c2nnc(SCc3ccccc3)n2N)cc1`, the outcome was inactive.

Turning to `O=C(CC1CCCC1)Nc1ccc(Br)cc1`, the outcome was inactive.

`CCn1cnc2cc(NCc3ccccc3Cl)ccc21`: the molecule was classed as inactive.

For `Cc1cccc(OCc2nc(-c3nonc3N)no2)c1C`, the molecule was classed as inactive.

Take `CN(C)c1ccc(/C=C/c2cccc[n+]2[O-])cc1`: the call was inactive.

Consider `CC(C)(C)c1ccc(C(=O)Nc2ccc(F)cc2)s1`, for which the outcome was inactive.

In the case of `CCCCC(=O)Nc1sc2c(c1C#N)CC(C)(C)OC2`, the outcome was inactive.

Take `CC(C)(C)C(=O)c1sc(Nc2ccccc2)nc1N`: the outcome was inactive.

On to `COc1cc(/C=C/c2noc(-c3ccccc3O)n2)ccc1OC(C)=O`, for which the call was inactive.

Consider `c1cnc2nc(-c3ccc4c(c3)OCO4)cn2c1`, for which the result was inactive.

As to `Cc1nn(-c2ccc(N3CCCCC3)nn2)c(C)c1CCC(=O)Nc1cccc(F)c1`, the call was inactive.
